# Measured values from the supplement of paper PMC3334620.
# Over roughly 33,000 sequences, “E-score (-0.5 to 0.5)” has its median near -0.011; the highest 2% begin near 0.28. Shown is part of a subset that was picked to be rich in the highest values.
# Molecular target: T1, Gcr1 (UniProt P07261)
# T1 sequence: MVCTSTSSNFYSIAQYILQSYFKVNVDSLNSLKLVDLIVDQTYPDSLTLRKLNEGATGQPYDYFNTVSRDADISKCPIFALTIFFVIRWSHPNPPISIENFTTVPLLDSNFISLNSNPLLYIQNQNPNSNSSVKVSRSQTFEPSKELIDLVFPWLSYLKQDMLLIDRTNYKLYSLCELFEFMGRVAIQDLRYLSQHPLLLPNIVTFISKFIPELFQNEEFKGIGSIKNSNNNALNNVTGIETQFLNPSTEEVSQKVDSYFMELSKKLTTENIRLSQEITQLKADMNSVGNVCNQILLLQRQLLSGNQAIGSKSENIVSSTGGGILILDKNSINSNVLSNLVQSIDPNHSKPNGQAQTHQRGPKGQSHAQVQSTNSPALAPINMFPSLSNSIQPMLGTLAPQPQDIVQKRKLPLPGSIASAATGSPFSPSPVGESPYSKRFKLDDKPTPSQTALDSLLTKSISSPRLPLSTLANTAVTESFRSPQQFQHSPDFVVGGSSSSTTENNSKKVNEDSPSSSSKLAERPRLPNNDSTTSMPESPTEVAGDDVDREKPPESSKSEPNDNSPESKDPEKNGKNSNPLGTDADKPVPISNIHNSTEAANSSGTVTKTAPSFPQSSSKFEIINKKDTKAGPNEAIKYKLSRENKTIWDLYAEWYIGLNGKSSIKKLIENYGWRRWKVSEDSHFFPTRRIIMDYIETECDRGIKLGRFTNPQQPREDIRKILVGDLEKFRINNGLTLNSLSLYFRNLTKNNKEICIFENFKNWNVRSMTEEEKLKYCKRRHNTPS
# Assay: PBM E-score (8-mer binding enrichment) (E-score (-0.5 to 0.5)); higher = stronger / more preferred TF binding
# Details: protein concentration: 100 nM; construct: GST-full length
# How it was run: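 Full-length yeast transcription factors or their DNA-binding domains, GST-tagged and expressed with PURExpress, were applied at about 100-200 nM to universal all-10-mer Agilent arrays. These arrays had been made double-stranded by primer extension on fresh or once-stripped slides. Detection used fluorescent anti-GST, normalisation used masliner, and E-scores for ungapped eight-base words pooled with reverse complements came from the Universal PBM Analysis Suite.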
row,Sequence,PBM E-score
1,GAAGCCAA,0.29
2,GGTTTGAC,0.0178
3,AAACCTAA,0.0813
4,CAAATCGG,0.0561
5,GGGCGAGA,-0.0433
6,ATTCAAGC,-0.0491
7,CTACGCAG,0.0122
8,GGACGTCA,-0.115
9,CGGAGTCA,-0.00995
10,ATGCGCTC,0.0347
11,ACTACTCC,0.0438
12,ACGGCGTC,0.243
13,ACTTTGCA,-0.0113
14,AAGCACCT,0.106
15,ATAGCACC,0.159
16,ATAGGAAA,-0.0777
17,AAGCAGCG,0.135
18,AAGCATCC,0.404
19,ACCGCCAT,-0.181
20,CCCCAGAC,0.0344

row,Sequence,PBM E-score
1,CTCACACA,0.1
2,GCGGCGCC,0.324
3,TGGATTAA,0.0316
4,CCGGCTTA,-0.0254
5,AGGAATCC,0.459
6,CGCAACCG,0.24
7,AATAGAGG,0.297
8,GACTGGAA,0.325
9,CCGTCTCG,-0.0715
10,TATCCTGA,0.156
11,GGGCGCTA,0.32
12,TACTTCCA,0.121
13,AGACCGAA,-0.18
14,ATTAGACC,-0.13
15,ACGTCAGA,-0.0561
16,AGGGAAAA,0.108
17,GGGTTAAC,0.0316
18,TAGCGATA,-0.0939
19,ACGGTAAG,-0.0708
20,CGATCAAG,-0.0812

row,Sequence,PBM E-score
1,CAACCAAC,-0.102
2,ATACTAGA,0.0992
3,ATTCAGCC,0.0229
4,AGGGATTG,0.0467
5,ACTTTCAC,0.0906
6,ACATCCCC,0.0757
7,CGTGCCCA,0.0649
8,CAGGCTTC,0.213
9,ACACACTC,0.0505
10,AGGTGCCC,0.395
11,CCAGATTC,0.326
12,GAATGCGC,0.164
13,CAACGCCC,0.0625
14,CTAGGGTC,0.00957
15,AATTAGGC,0.327
16,GACTTCCA,0.319
17,AGAGGGGC,-0.044
18,ACCACTAC,0.129
19,AAAGCTAC,-0.0941
